Laboratory results: PubChem BioAssay (NCATS)
Inconclusive results are not listed. A call without a number means that no potency is given here. Active and inactive are the calls of the source. Calls come from the whole dose curve; as a rule, active = well fitted curve in the direction sought with a large enough effect; inconclusive = small, poorly fitted or top-dose-only effect, or another doubt; inactive = no such curve, though single readings can be large; an effect the other way counts as inactive or inconclusive.

system: not listed separately; test: qHTS Assay for Identification of Small Molecule Agonists for Thrombopoietin (TPO) Signaling Pathway (AID 917); settings: TPO signaling pathway reporter cells, agonist qHTS; series mostly up to 38.5 µM
In short: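 Cell-based luciferase reporter screen. Mouse Ba/F3 line stably expressing human TPO receptor; IL-3 removed overnight before plating. Co-treatment with compound and EC50 TPO (26 pM), 24 hrs at 37 C, then luminescence.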

With N[C@@H]1C[C@H]1c1ccccc1 as the molecule, how does the outcome read?
Its outcome is “inactive”.

With CC(=O)[C@H]1CC[C@H]2[C@@H]3CC[C@H]4C[C@H](O)CC[C@]4(C)[C@H]3C(=O)C[C@]12C as the molecule, how does the outcome read?
Its outcome is “inactive”.

Which outcome does the source give for NCC1(CC(=O)O)CCCCC1 here?
Its outcome is “inactive”.

Which outcome does the source give for CCCN1CCC[C@@H]2Cc3nc(N)ncc3C[C@H]21 here?
Its outcome is “inactive”.

Which outcome does the source give for CCn1cc(C(=O)O)c(=O)c2ccc(C)nc21 here?
Its outcome is “inactive”.

For Cc1ccc(S(=O)(=O)N[C@@H](CCCCN)C(=O)CCl)cc1, which outcome is on record?
The outcome was “inactive”.

For Clc1cccc(N2CCNCC2)c1, which outcome is on record?
Its outcome is “inactive”.

For CCCN1CCC[C@@H]2Cc3[nH]ncc3C[C@H]21, which outcome is on record?
Its outcome is “inactive”.

system: not listed separately; test: Cell Viability - LYMP2-001 (AID 921); settings: LYMP2-001 lymphoblastoid cell viability; series mostly up to 92.2 µM;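 note: cells exposed to compound for 24 h at 37 °C; nearly all actives have a fitted effect of over 70% in size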; note: potency is the fitted concentration of half-maximal effect
In short: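 Steps: seed 2500 lymphoblastoid cells/well; 5 hr, 37 C; add compound; 24 hr, 37 C; CellTiter-Glo reagent, 30 min room temperature; read luminescence. Concentration-response modeled by Hill equation for AC50.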

With OCCOc1ccccc1 as the molecule, how does the Potency read?
Its Potency is “inactive”.

Which Potency does the source give for Oc1ccc(Cl)cc1Cc1ccccc1 here?
The Potency was “inactive”.

Which Potency does the source give for CCOP(=S)(OCC)Oc1cc(C)nc(C(C)C)n1 here?
The Potency was “inactive”.

For c1ccc2c(c1)Nc1ccccc1S2, which Potency is on record?
Its Potency is “inactive”.

For Oc1ccccc1-c1ccccc1, which Potency is on record?
Its Potency is “inactive”.

With N[C@@H](Cc1ccc(N(CCCl)CCCl)cc1)C(=O)O as the molecule, how does the Potency read?
The Potency was 39.8 µM (active).

Which Potency does the source give for CNCC(O)c1ccc(O)cc1 (configuration not stated) here?
Its Potency is “inactive”.

target: Muscarinic acetylcholine receptor M1 (Rattus norvegicus) (UniProt P08482); test: qHTS Assay for Antagonists of Acetylcholine Muscarinic M1 Receptor: Kinetic Measurement of Intracellular Calcium Response (AID 943); settings: M1-expressing cells, kinetic intracellular calcium fluorescence; series mostly up to 35.3 µM; note: nearly all actives have a fitted effect of over 75% in size; note: potency is the fitted concentration of half-maximal effect
In short: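 Read-out: peak over basal Fluo-4 fluorescence, kinetic at 1 Hz for 4 min after EC80 carbachol (100 nM final). Rat M1-CHO cells, dye loaded 1 h at 37C, compound added 10 min before agonist.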

Sequence of Muscarinic acetylcholine receptor M1 (Rattus norvegicus) (P08482 whole entry, looked up): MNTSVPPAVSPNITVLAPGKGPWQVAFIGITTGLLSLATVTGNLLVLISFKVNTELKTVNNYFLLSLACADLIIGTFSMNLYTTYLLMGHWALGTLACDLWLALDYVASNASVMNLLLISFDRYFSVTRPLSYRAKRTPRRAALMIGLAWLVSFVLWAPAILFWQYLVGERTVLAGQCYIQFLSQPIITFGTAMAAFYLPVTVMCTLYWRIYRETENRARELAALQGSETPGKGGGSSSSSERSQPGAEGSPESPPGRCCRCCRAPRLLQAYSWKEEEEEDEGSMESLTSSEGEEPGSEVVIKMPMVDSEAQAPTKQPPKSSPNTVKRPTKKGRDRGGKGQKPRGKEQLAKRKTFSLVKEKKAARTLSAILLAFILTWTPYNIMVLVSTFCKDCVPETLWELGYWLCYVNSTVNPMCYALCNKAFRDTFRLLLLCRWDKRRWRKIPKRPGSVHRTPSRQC

For O=c1c(O)c(-c2ccc(O)c(O)c2)oc2cc(O)cc(O)c12, which Potency is on record?
The Potency was “inactive”.

Which Potency does the source give for CCn1cc(C(=O)O)c(=O)c2ccc(C)nc21 here?
Its Potency is “inactive”.

With Cc1ccc(S(=O)(=O)N[C@@H](CCCCN)C(=O)CCl)cc1 as the molecule, how does the Potency read?
Its Potency is “inactive”.

Which Potency does the source give for Fc1ccc(C(OCCN2CCN(CCCc3ccccc3)CC2)c2ccc(F)cc2)cc1 here?
Its Potency is 1.58 µM (active).

With CCCN1CCC[C@@H]2Cc3[nH]ncc3C[C@H]21 as the molecule, how does the Potency read?
The Potency was “inactive”.

target: Muscarinic acetylcholine receptor M1 (Rattus norvegicus) (UniProt P08482); test: qHTS Assay for Antagonists of Acetylcholine Muscarinic M1 Receptor: Measurement of IP-One Response (AID 944); settings: CHO-M1 cells, IP-One HTRF, antagonist mode; series mostly up to 46.1 µM; note: nearly all actives have a fitted effect of over 75% in size; note: potency is the fitted concentration of half-maximal effect
In short: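 Read-out: HTRF competition between d2-IP1 and Eu-cryptate anti-IP1 antibody, emission 620 and 665 nm. Stimulus was carbachol, EC80 (200 nM), for 30 min in M1-CHO cells (rat receptor), after 10 min compound pre-treatment.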

For N[C@@H]1C[C@H]1c1ccccc1, which Potency is on record?
The Potency was “inactive”.

Which Potency does the source give for c1ccc(C2CC2)c(OCC2=NCCN2)c1 here?
The Potency was 10 µM (active).

With CN1C[C@H](CNC(=O)OCc2ccccc2)C[C@@H]2c3cccc4c3c(cn4C)C[C@H]21 as the molecule, how does the Potency read?
The Potency was 15.8 µM (active).

Which Potency does the source give for CCCN1CCC[C@@H]2Cc3nc(N)ncc3C[C@H]21 here?
The Potency was “inactive”.

Which Potency does the source give for CCn1cc(C(=O)O)c(=O)c2ccc(C)nc21 here?
Its Potency is “inactive”.

For Fc1ccc(C(OCCN2CCN(CCCc3ccccc3)CC2)c2ccc(F)cc2)cc1, which Potency is on record?
Its Potency is 7.94 µM (active).

For Cc1nc2n(c(=O)c1CCN1CCC(c3noc4cc(F)ccc34)CC1)CCCC2, which Potency is on record?
The Potency was 12.6 µM (active).

With CCCN1CCC[C@@H]2Cc3[nH]ncc3C[C@H]21 as the molecule, how does the Potency read?
Its Potency is “inactive”.

With CNCC(O)c1ccc(O)cc1 (configuration not stated) as the molecule, how does the Potency read?
Its Potency is “inactive”.

system: not listed separately; test: MultiTox-Fluor Cytotoxicity Assay - LYMP1-001 - Dead Cells (AID 946); settings: LYMP1-001 lymphoblastoid cells, dead-cell protease fluorescence; series mostly up to 92.2 µM;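 note: cells exposed to compound for 16 h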; note: potency is the fitted concentration of half-maximal effect
In short: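 In this qHTS, 15 uM tetraoctylammonium bromide defined 100% and DMSO defined basal activity. Lymphoblastoid cells (LYMP1-001, 2500 per well) received compound for 16 hr at 37 C before a fluorogenic dead-cell substrate readout at 485/520 nm.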

With OCCOc1ccccc1 as the molecule, how does the Potency read?
Its Potency is “inactive”.

Which Potency does the source give for Oc1ccc(Cl)cc1Cc1ccccc1 here?
The Potency was “inactive”.

With CCOP(=S)(OCC)Oc1cc(C)nc(C(C)C)n1 as the molecule, how does the Potency read?
Its Potency is “inactive”.

With c1ccc2c(c1)Nc1ccccc1S2 as the molecule, how does the Potency read?
Its Potency is “inactive”.

Which Potency does the source give for Oc1ccccc1-c1ccccc1 here?
The Potency was “inactive”.

For C[C@]12C/C(=C/O)C(=O)C[C@@H]1CC[C@@H]1[C@@H]2CC[C@@]2(C)[C@H]1CC[C@]2(C)O, which Potency is on record?
Its Potency is 50.1 µM (active).

Which Potency does the source give for CC(=O)Oc1ccccc1C(=O)Nc1ncc([N+](=O)[O-])s1 here?
Its Potency is 39.8 µM (active).

Which Potency does the source give for CNCC(O)c1ccc(O)cc1 (configuration not stated) here?
The Potency was “inactive”.
